# Measurements as given in PubChem BioAssay (Tox21).
# Where “and” joins values, the source holds several entries; their conditions need not be identical. Equal values may be shown once. Results filed as inconclusive are left out. Where a call stands in place of a potency, no number is given. A structure can be active in one record and inactive in another. Calls of active or inactive are those of the source. Calls come from the whole dose curve; as a rule, active = well fitted curve in the direction sought with a large enough effect in the repeat runs; inconclusive = weak or mixed curves; inactive = no such curve, though single readings can be large; an effect the other way counts as inactive or inconclusive.
# Experiments:
# [1] = Caspase-3/7 induction in HepG2 cells by small molecules, qHTS assay (AID 1346978); note: nearly all actives have a fitted effect of over 15% in size; note: potency is the fitted concentration of half-maximal effect
# Method in brief: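 Wild-type HepG2 cells, 2,000/well, settled 5 hr at 37 C and 5% CO2, then compound-treated for 17 hr; caspase-3/7 activity read by luminescent Caspase-Glo 3/7 after 30 min at room temperature.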
# [2] = Caspase-3/7 induction in CHO-K1 cells by small molecules, qHTS cell viability counter screen (AID 1346979); note: nearly all actives have a fitted effect of over 35% in size; note: potency is the fitted concentration of half-maximal effect
# Method in brief: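 In the same wells as the caspase read, viability of compound-treated wild-type CHO-K1 cells was assessed using CellTiter-Fluor, added after 16hr at 37C and measured by fluorescence following 1hr further incubation.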
# [3] = Caspase-3/7 induction in CHO-K1 cells by small molecules, qHTS assay (AID 1346980); note: nearly all actives have a fitted effect of over 15% in size
# Method in brief: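 Wild-type CHO-K1 cells exposed to compounds for 17hr at 37 C, 5% CO2. Caspase-3/7 activity then measured by Caspase-Glo 3/7 luminescence after 30min at room temperature.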
# [4] = Caspase-3/7 induction in HepG2 cells by small molecules, qHTS cell viability counter screen (AID 1346981); note: nearly all actives have a fitted effect of over 30% in size; note: potency is the fitted concentration of half-maximal effect
# Method in brief: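 CellTiter-Fluor fluorescence measured viability in the same wells used for Caspase-Glo 3/7. HepG2 (wild type) at 2,000 cells/well were pre-incubated 5 hr, dosed, and given reagent at 16 hr, with 1 hr further at 37C.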
# [5] = molecular target: Nuclear receptor subfamily 1 group I member 2 (Homo sapiens) (UniProt O75469); test: Human pregnane X receptor (PXR) small molecule agonists, qHTS assay (AID 1346982); note: nearly all actives have a fitted effect of over 35% in size; note: potency is the fitted concentration of half-maximal effect
# Sequence of Nuclear receptor subfamily 1 group I member 2 (Homo sapiens) (O75469 whole entry, looked up): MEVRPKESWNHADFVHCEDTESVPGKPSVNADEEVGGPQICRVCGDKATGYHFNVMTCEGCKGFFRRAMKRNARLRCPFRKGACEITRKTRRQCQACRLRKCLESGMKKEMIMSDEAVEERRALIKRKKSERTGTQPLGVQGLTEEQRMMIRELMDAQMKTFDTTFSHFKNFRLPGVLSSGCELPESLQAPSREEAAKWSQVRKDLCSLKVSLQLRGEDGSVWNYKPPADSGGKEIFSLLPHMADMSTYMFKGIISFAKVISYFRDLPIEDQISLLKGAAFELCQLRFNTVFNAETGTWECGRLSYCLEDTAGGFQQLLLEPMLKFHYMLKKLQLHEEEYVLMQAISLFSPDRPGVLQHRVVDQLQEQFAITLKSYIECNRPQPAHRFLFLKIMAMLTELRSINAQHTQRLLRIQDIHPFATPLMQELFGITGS
# Method in brief: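 Agonist mode: luminescence from ONE-Glo after 24 h compound exposure at 37C in HepG2 cells carrying hPXR-responsive CYP3A4 luciferase, plated in charcoal-stripped serum medium 5 h beforehand.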
# [6] = molecular target: Nuclear receptor subfamily 1 group I member 2 (Rattus norvegicus) (UniProt Q9R1A7); test: Rat pregnane X receptor (rPXR) activation by small molecules, qHTS assay (AID 1346983); conditions: rPXR luciferase reporter cells, One-Glo luminescence, 24 h; max activation: stronger effect = higher value; note: nearly all actives have a fitted effect of over 20% in size
# Sequence of Nuclear receptor subfamily 1 group I member 2 (Rattus norvegicus) (Q9R1A7 whole entry, looked up): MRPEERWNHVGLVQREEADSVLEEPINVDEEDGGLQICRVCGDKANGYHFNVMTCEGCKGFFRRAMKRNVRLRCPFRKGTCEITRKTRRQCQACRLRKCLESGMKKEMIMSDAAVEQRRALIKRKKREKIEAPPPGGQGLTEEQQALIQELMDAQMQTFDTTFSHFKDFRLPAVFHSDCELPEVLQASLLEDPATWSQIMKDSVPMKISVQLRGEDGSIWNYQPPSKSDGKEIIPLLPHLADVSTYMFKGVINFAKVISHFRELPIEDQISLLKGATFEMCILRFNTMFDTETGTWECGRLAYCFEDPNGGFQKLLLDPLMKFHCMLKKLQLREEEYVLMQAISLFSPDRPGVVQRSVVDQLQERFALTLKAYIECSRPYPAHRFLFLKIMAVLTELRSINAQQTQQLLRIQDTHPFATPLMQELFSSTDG
# Method in brief: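 Cell-based rPXR activation assay: rPXR cells, 2,000 per well, rested 5hr at 37 C, then exposed to compounds in DMSO for 24 hr at 37 C. Luciferase activity read by One-Glo luminescence after 30 min at room temperature.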
# [7] = molecular target: Cytochrome P450 2D6 (Homo sapiens) (UniProt P10635); test: Cytochrome P450 Family 2 Subfamily D Member 6 (CYP2D6) small molecule antagonists: luciferase reporter qHTS assay (AID 1671196); note: nearly all actives have a fitted effect of over 50% in size; note: potency is the fitted concentration of half-maximal effect
# Sequence of Cytochrome P450 2D6 (Homo sapiens) (P10635 whole entry, looked up): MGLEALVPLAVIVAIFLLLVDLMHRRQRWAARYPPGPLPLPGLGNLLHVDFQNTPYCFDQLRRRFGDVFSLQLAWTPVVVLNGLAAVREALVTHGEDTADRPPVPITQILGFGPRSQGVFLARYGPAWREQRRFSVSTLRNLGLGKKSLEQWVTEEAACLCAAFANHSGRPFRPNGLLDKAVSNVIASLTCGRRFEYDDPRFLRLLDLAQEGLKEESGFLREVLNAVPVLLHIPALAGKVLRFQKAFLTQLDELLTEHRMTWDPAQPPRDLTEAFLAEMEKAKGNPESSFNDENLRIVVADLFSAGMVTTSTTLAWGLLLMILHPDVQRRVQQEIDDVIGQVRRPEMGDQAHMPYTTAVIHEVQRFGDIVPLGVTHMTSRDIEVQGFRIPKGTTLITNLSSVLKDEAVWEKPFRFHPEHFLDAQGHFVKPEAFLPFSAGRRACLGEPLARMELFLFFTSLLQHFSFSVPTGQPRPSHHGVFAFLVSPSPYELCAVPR
# Method in brief: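 CYP2D6 activity was followed as luminescence from its luciferin product after a 1 h NADPH-driven reaction at room temperature. Enzyme-substrate mix and compound were pre-incubated for 10 min, and the signal was read 20 min after adding detection reagent.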
# [8] = molecular target: Cytochrome P450 2C9 (Homo sapiens) (UniProt P11712); test: Cytochrome P450 Family 2 Subfamily C Member 9 (CYP2C9) small molecule antagonists: luciferase reporter qHTS assay (AID 1671198); note: nearly all actives have a fitted effect of over 50% in size; note: potency is the fitted concentration of half-maximal effect
# Sequence of Cytochrome P450 2C9 (Homo sapiens) (P11712 whole entry, looked up): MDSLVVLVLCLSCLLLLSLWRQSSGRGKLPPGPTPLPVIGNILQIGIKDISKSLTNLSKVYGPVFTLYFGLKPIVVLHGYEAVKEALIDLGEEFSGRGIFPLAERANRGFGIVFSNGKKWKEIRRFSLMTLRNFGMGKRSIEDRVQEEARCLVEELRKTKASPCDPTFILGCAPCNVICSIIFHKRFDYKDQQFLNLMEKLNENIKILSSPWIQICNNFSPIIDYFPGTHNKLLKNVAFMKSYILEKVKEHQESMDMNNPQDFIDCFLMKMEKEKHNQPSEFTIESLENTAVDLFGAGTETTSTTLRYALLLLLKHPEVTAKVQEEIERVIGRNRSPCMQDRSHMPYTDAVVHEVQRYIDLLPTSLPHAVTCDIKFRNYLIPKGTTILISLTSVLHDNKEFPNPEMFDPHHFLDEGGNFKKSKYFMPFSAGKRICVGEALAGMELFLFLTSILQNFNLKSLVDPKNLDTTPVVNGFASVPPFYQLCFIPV
# Method in brief: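 P450-Glo proluciferin substrate with CYP2C9 enzyme; 10 min RT preincubation, then NADPH regeneration 1 h at 37C; luciferin detection reagent 20 min RT, luminescence in relative luminescence units.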
# [9] = molecular target: Cytochrome P450 1A2 (Homo sapiens) (UniProt P05177); test: Cytochrome P450 Family 1 Subfamily A Member 2 (CYP1A2) small molecule antagonists: luciferase reporter qHTS assay (AID 1671199); note: nearly all actives have a fitted effect of over 50% in size; note: potency is the fitted concentration of half-maximal effect
# Sequence of Cytochrome P450 1A2 (Homo sapiens) (P05177 whole entry, looked up): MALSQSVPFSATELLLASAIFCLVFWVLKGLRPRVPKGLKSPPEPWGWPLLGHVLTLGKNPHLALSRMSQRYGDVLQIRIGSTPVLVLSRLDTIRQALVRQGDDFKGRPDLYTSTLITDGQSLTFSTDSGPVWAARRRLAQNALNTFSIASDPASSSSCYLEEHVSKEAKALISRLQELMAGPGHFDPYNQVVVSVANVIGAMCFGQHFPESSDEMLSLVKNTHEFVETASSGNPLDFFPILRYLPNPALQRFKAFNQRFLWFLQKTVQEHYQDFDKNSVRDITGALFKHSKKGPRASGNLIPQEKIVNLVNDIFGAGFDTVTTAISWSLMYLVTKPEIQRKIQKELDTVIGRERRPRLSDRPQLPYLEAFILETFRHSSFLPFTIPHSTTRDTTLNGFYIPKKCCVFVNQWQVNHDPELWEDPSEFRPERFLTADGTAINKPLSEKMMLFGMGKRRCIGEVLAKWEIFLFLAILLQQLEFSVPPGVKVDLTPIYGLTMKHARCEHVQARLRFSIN
# Method in brief: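 Luminescence from luciferin formed by CYP1A2 from a proluciferin substrate, read 20 min after detection reagent. Compound was pre-incubated 10 min with enzyme-substrate, and reaction started with NADPH regeneration solution for 1 h at room temperature; furafylline control.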
# [10] = molecular target: Voltage-gated inwardly rectifying potassium channel KCNH2 (Homo sapiens) (UniProt Q12809); test: Human Ether-a-go-go-Related Gene (hERG) channel small molecule antagonists: fluorescence cell-based qHTS assay (AID 1671200); note: nearly all actives have a fitted effect of over 50% in size; note: potency is the fitted concentration of half-maximal effect
# Sequence of Voltage-gated inwardly rectifying potassium channel KCNH2 (Homo sapiens) (Q12809 whole entry, looked up): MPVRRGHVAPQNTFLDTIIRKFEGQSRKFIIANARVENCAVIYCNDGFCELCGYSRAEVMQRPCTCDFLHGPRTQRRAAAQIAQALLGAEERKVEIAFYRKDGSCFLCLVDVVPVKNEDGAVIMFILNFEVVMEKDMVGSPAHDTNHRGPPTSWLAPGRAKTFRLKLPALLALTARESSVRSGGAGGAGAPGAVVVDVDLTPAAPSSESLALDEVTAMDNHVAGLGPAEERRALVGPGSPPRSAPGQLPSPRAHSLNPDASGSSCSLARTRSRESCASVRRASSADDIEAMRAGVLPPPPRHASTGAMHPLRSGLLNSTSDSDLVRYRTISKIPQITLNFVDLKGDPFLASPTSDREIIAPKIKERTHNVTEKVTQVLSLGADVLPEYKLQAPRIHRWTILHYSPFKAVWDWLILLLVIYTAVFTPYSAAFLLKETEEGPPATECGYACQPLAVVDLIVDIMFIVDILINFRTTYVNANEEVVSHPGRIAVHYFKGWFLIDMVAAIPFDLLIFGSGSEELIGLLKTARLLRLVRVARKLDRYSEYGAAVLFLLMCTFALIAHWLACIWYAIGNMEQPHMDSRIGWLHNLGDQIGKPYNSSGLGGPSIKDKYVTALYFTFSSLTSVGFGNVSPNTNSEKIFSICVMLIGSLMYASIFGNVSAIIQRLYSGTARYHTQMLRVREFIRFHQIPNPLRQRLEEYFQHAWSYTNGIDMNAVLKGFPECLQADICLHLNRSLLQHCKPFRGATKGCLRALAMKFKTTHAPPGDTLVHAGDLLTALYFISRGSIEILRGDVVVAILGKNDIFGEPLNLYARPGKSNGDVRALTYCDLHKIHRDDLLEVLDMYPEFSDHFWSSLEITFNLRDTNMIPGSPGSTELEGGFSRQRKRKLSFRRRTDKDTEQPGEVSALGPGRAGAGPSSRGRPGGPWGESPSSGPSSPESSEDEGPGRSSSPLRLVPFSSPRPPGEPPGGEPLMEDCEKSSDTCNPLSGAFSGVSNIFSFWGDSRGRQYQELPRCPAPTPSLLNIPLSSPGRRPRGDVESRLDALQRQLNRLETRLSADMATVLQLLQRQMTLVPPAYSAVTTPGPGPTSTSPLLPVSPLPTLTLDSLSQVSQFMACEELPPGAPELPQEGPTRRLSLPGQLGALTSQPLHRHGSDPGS
# Method in brief: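 Quantitative HTS in hERG-U2OS cells: thallium entry through the channel reports activity, read as continuous 480/540 nm fluorescence over 2 min after stimulus addition.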
# [11] = molecular target: Cytochrome P450 3A4 (Homo sapiens) (UniProt P08684); test: Cytochrome P450 Family 3 Subfamily A Member 4 (CYP3A4) small molecule antagonists: luciferase reporter qHTS assay (AID 1671201); note: nearly all actives have a fitted effect of over 50% in size; note: potency is the fitted concentration of half-maximal effect
# Sequence of Cytochrome P450 3A4 (Homo sapiens) (P08684 whole entry, looked up): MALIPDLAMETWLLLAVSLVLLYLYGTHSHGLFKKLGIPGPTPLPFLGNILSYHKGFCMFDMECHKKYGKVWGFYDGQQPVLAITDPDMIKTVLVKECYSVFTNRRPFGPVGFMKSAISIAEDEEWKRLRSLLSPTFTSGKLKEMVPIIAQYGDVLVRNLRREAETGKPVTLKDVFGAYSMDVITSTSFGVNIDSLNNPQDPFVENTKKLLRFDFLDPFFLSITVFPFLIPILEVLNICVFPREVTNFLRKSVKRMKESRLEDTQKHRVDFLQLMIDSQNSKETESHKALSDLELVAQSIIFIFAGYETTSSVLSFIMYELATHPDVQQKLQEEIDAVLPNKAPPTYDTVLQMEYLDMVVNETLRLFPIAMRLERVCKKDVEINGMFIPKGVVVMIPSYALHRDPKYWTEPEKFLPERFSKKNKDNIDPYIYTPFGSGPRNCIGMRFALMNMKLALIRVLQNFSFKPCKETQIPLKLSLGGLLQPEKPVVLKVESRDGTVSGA
# Method in brief: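 Inhibition of CYP3A4 is measured as loss of light: the enzyme converts a proluciferin substrate to luciferin, detected luminescently. Reaction ran 1 h at room temperature with NADPH regeneration after a 10 min compound preincubation.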
# [12] = molecular target: Nuclear receptor subfamily 1 group I member 2 (Homo sapiens) (UniProt O75469); test: CYP3A4 induction through human pregnane X receptor (PXR) by small molecules, qHTS assay (AID 1346984); note: nearly all actives have a fitted effect of over 40% in size; note: potency is the fitted concentration of half-maximal effect
# Method in brief: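 Read-out is luminescence after One-Glo addition, following a 3 hr, 37C incubation with Luciferin-IPA CYP3A4 substrate (3uM final). Before that, compounds were on DPX-2 cells (HepG2 co-transfected with PXR element plus CYP3A4-promoter luciferase) for 24 hr at 37C.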
# [13] = molecular target: Cytochrome P450 2C19 (Homo sapiens) (UniProt P33261); test: Cytochrome P450 Family 2 Subfamily C Member 19 (CYP2C19) small molecule antagonists: luciferase reporter qHTS assay (AID 1671197); note: nearly all actives have a fitted effect of over 65% in size; note: potency is the fitted concentration of half-maximal effect
# Sequence of Cytochrome P450 2C19 (Homo sapiens) (P33261 whole entry, looked up): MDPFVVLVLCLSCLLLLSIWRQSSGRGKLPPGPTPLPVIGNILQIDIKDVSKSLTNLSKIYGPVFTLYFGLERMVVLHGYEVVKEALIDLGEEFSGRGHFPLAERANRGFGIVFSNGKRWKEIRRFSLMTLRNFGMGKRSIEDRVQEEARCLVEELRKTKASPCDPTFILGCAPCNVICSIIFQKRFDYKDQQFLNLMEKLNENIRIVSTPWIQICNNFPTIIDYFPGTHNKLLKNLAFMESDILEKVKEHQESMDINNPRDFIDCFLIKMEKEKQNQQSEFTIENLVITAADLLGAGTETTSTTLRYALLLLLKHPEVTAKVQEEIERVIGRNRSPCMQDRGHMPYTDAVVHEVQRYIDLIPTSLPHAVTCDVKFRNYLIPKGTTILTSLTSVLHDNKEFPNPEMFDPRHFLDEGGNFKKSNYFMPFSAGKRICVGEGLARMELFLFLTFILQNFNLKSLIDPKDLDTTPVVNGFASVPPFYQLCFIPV
# Method in brief: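 Quantitative high-throughput screen of the Tox21 library using CYP2C19 with proluciferin substrate. Reaction: NADPH regeneration, 37C, 1 h, after 10 min compound preincubation at room temperature. Readout: luminescence.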
Structure (SMILES),Potency [1],Potency [2],Potency [3],Potency [4],Potency [5],max activation [6],Potency [7],Potency [8],Potency [9],Potency [10],Potency [11],Potency [12],Potency [13]
O=C(O)CC(O)C(=O)O (centres undefined),inactive,inactive,inactive,inactive,inactive,-2.6% (inactive),inactive,inactive,inactive and 35.6 µM (active),inactive,inactive,–,–
O=c1[nH]cnc2c1ncn2[C@H]1CC[C@@H](CO)O1,inactive,inactive,inactive,inactive,inactive,0.0547% (inactive),inactive,inactive,inactive,inactive,inactive,inactive,inactive
CC(C)c1c(C(=O)Nc2ccccc2)c(-c2ccccc2)c(-c2ccc(F)cc2)n1CC[C@@H](O)C[C@@H](O)CC(=O)O,26.3 µM (active),–,inactive,inactive,–,–,–,–,–,–,–,–,–
CCN(CC)C(=O)c1cccc(C)c1,–,inactive,inactive,inactive,inactive,-4.83% (inactive),inactive,inactive,–,inactive,–,–,inactive and 71 µM (active)
NC(CO)(CO)CO,–,inactive,inactive,inactive,inactive,-3.86% (inactive),inactive,inactive,inactive,inactive,inactive,inactive,inactive
CN(C)C(=S)SC(=S)N(C)C,–,1.4 µM (active) and 433 nM (active) and 2.11 µM (active),inactive,30.6 µM (active),1.98 µM (active) and inactive,-4.94% (inactive),–,36.5 µM (active) and 25.2 µM (active) and 34.7 µM (active),32.5 µM (active) and 39.9 µM (active) and 25.7 µM (active),inactive,inactive,inactive,16.3 µM (active) and 20 µM (active) and 7.76 µM (active)
CC12CCC(CC1)C(C)(C)O2,–,inactive,inactive,inactive,inactive,-0.857% (inactive),inactive,inactive,31.3 µM (active) and inactive,inactive,inactive,inactive,inactive
CN[C@H]1CC[C@@H](c2ccc(Cl)c(Cl)c2)c2ccccc21,13.3 µM (active),29.8 µM (active),–,29.8 µM (active),–,8.99% (inactive),1.55 µM (active),30.9 µM (active),17.4 µM (active),–,–,–,3.89 µM (active)
Nc1c(N=Nc2ccc(-c3ccc(N=Nc4cc(S(=O)(=O)O)c5ccccc5c4N)cc3)cc2)cc(S(=O)(=O)O)c2ccccc12,–,12.2 µM (active),inactive,17.2 µM (active),inactive,-6.72% (inactive),35.6 µM (active),31.7 µM (active),63.3 µM (active),–,–,22.4 µM (active),71 µM (active)
Nc1ccc([N+](=O)[O-])cc1O,inactive,40.9 µM (active),inactive,48.6 µM (active),61.1 µM (active),–,–,43.5 µM (active),42.3 µM (active),inactive,–,–,6.33 µM (active)
C[C@](N)(Cc1ccc(O)c(O)c1)C(=O)O,–,inactive,inactive,inactive,inactive,-6.56% (inactive),inactive,inactive,inactive,inactive,inactive,inactive,inactive
CCCc1cc(=O)[nH]c(=S)[nH]1,–,inactive,inactive,inactive,inactive,-3.01% (inactive),inactive,inactive,inactive,inactive,inactive,inactive,inactive
CCCCCCCCCCCCCCCC[N+](C)(C)Cc1ccccc1,–,50.1 µM (active) and 39.3 µM (active) and 29.8 µM (active),inactive,62.2 µM (active),inactive,-17.4% (inactive),923 nM (active) and 406 nM (active) and 389 nM (active),82.2 µM (active) and 36.2 µM (active) and 30.9 µM (active),36.7 µM (active) and 72.3 µM (active) and inactive,1.79 µM (active) and 4.98 µM (active) and 6.74 µM (active),inactive,inactive,32.7 µM (active) and 51.2 µM (active) and 27.5 µM (active)
CCCCNC(=O)NS(=O)(=O)c1ccc(C)cc1,inactive,inactive,inactive,inactive,–,–,–,–,–,inactive,–,–,–
COc1ccc2c(c1)c(CC(=O)O)c(C)n2C(=O)c1ccc(Cl)cc1,inactive,61.5 µM (active),inactive,–,inactive,–,35.8 µM (active) and inactive,22.6 µM (active) and 17.8 µM (active) and 13.8 µM (active),inactive,inactive,inactive,–,inactive
CCOc1ccc(NC(C)=O)cc1,inactive,inactive,inactive,inactive,inactive,–,inactive,inactive,–,inactive,inactive,–,–
CN1[C@@H]2CC(OC(=O)[C@H](CO)c3ccccc3)C[C@H]1[C@@H]1O[C@@H]12 (some centres undefined),–,inactive,inactive,inactive,inactive,6.06% (inactive) and -0.026% (inactive),–,–,–,–,–,–,–

Structure (SMILES),Potency [1],Potency [2],Potency [3],Potency [4],Potency [5],max activation [6],Potency [7],Potency [8],Potency [9],Potency [10],Potency [11],Potency [12],Potency [13]
NC(=O)n1c(O)c(C(=O)c2cccs2)c2cc(Cl)ccc21,inactive,–,inactive,–,–,4.95% (inactive),inactive,12.3 µM (active),15.5 µM (active),inactive,–,28.2 µM (active),–
CC(O)(P(=O)(O)O)P(=O)(O)O,–,inactive,inactive,inactive,inactive,-1.65% (inactive),inactive,inactive,–,inactive,inactive,inactive,inactive
CCCCCCc1ccc(O)cc1O,–,61.3 µM (active) and 61.1 µM (active) and 1.19 µM (active),inactive,inactive,68.8 µM (active) and inactive,-2.3% (inactive),31.8 µM (active) and 31.7 µM (active) and 15.5 µM (active),7.12 µM (active) and 6.33 µM (active) and 5.49 µM (active),71.2 µM (active) and 71 µM (active) and inactive,inactive,–,inactive,5.04 µM (active) and 5.64 µM (active) and 3.89 µM (active)
C1=CC2C3C=CC(C3)C2C1 (centres undefined),inactive,inactive,inactive,inactive,–,–,6.99 µM (active),–,57 µM (active),inactive,inactive,–,inactive
Cn1c(=O)c2c(ncn2C)n(C)c1=O,inactive,61.9 µM (active) and inactive,inactive,61.9 µM (active) and inactive,–,–,–,–,–,inactive,–,–,–
C/C=C/C=C/C(=O)O,inactive,inactive,inactive,inactive,–,0.352% (inactive),–,–,–,inactive,–,–,–
O=C(Nc1ncc([N+](=O)[O-])s1)c1cccs1,–,26.6 µM (active),inactive,29.8 µM (active),0.531 µM (active),–,12.3 µM (active),5.49 µM (active),1.82 µM (active),inactive,–,inactive,8.71 µM (active)
CCCCCCCC(=O)OCC(COC(=O)CCCCCCC)OC(=O)CCCCCCC,–,inactive,inactive,inactive,inactive,-1.45% (inactive),inactive,inactive,inactive,inactive,inactive,inactive,inactive
O=C1O[C@H]([C@@H](O)CO)C(O)=C1O,–,inactive,inactive,inactive,inactive,-0.298% (inactive) and -0.0182% (inactive),inactive,inactive,inactive and 19.5 µM (active),inactive,inactive,inactive,inactive
CNNCc1ccc(C(=O)NC(C)C)cc1,inactive,inactive,inactive,inactive,–,-1.77% (inactive),–,–,–,inactive,–,–,–
CC(C)NCC(O)c1ccc(O)c(O)c1 (centres undefined),inactive,inactive,inactive,inactive,–,–,–,–,–,inactive,–,–,–
CC(=O)Nc1c(I)c(NC(C)=O)c(I)c(C(=O)O)c1I,inactive,inactive,inactive,inactive,24.3 µM (active) and inactive,–,inactive,inactive,inactive,inactive,inactive,–,inactive and 79.6 µM (active)
CCCC[P+](CCCC)(CCCC)CCCC,inactive,inactive,inactive,inactive,–,–,–,–,–,21.8 µM (active) and 22.3 µM (active) and 12.3 µM (active),–,–,–
CN(C)C(=O)Nc1ccc(Cl)c(Cl)c1,–,inactive,inactive,inactive,60.9 µM (active) and 48.6 µM (active) and inactive,-0.866% (inactive),31.6 µM (active) and inactive,inactive,794 nM (active) and 1.42 µM (active) and 645 nM (active),inactive,inactive,inactive,39.8 µM (active) and 71 µM (active) and inactive
COc1ccc2cc(S(=O)(=O)N[C@H](CC(=O)N[C@H](Cc3ccc(CN4[C@H](C)CCC[C@@H]4C)cc3)C(=O)N(C)C(C)C)c3ccc4c(c3)OCO4)ccc2c1,–,51.6 µM (active),inactive,29 µM (active),inactive,–,0.169 µM (active),59.9 µM (active),inactive,7.34 µM (active),0.0949 µM (active),–,–
CCCCC1(COC(=O)CCC(=O)O)C(=O)N(c2ccccc2)N(c2ccccc2)C1=O,–,inactive,inactive,inactive,–,–,–,–,–,inactive,–,–,–
